The values that follow come from PubChem BioAssay (NCI).

The panel holds about 83,000 compounds, 20% with a hit somewhere; the sample as a whole holds those more often.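 Note: values are percent growth. 100 is the growth of untreated cells, values between 100 and 0 indicate rising inhibition; between -100 and 0 indicates cell death.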 A number with no mark means an inactive call. Calls of active or inactive are those of the source. The calls were made as follows: active = growth percent below 10; inactive = the rest.

What all share (experiment): NCI-60 one-dose screen, 48 h (100 = growth as untreated, 0 = no growth, -100 = all killed)
Conditions in all cases: 10 µM unless noted

Assay [1] deals with NCI-H23 lung.
In assay [2] the test system is NCI-H226 lung.
The subject of assay [3] is NCI-H322M lung.
Assay [4] relates to HOP-62 NSCLC.
In assay [5] the test system is NCI-H460 lung.
Assay [6] concerns NCI-H522 lung.
Assay [7] has as its system A549/ATCC NSCLC.
Assay [8] has as its system 786-0 renal.
Assay [9] concerns COLO 205 colon.

Turning to `CCCCCCCCN=C(NCCCCCCCC)SCc1cccc2ccccc12`, the growth in assay [1] is -81.2% (active); in assay [2], -84.2% (active); in assay [3] it was -1.49% (active); in assay [4], -97.7% (active); in assay [5], -89.1% (active); in [6] it was -83.3% (active). The results for the growth in assay [7], in [8] and in assay [9] were -75.8% (active), -88.1% (active) and -99.7% (active), respectively.
As for `COc1ccccc1/C=N\Nc1ccc([N+](=O)[O-])cn1`, the growth in assay [1] was 101%; in [2] it was 98.7%; in assay [3], 107%; in [4], 106%; in assay [5], 123%; in assay [6], 101%. Further, the figures for the growth in [7], in assay [8] and in assay [9] were 105%, 105% and 102%, respectively.
For `COc1ccc2nc3ccccc3c(NCc3ccc(C)cc3)c2c1`, the growth in [1] was 28.3%; in assay [2], 42.1%; in [3] it was 30.3%; in assay [4], 39%; in assay [5] it was 10%; in assay [6], 26.4%. Further, the growth in assay [7] was 19.3%; in [8], 15.8%; in assay [9], -40.6% (active).
Regarding `CN1C2CCC1/C(=C\c1ccc(F)cc1)C(=O)/C2=C/c1ccc(F)cc1`, the growth in assay [1] was 47.9%; in assay [2], 55.6%; in assay [3], 50.3%; in assay [4], 76.7%; in assay [5], 14.1%; in assay [6], 34.4%. The growth is 36.6% in [7], 43.8% in assay [8] and 14.8% in assay [9].
As to `COc1ccc(-c2cc(-c3cn(-c4cccc(Cl)c4)nc3-c3ccc(OC)cc3)[nH]c(=S)n2)cc1`, the growth is 83% in [1]; 85.8% in assay [2]; 95.5% in assay [3]; 99.1% in assay [4]; 33.5% in assay [5]; 77.7% in assay [6]. Besides, the growth was 50.4% in [7], 96.5% in assay [8] and 86.6% in [9].
For the compound `CCNCCCn1c2c(c3ccc(Cl)cc3c1=O)C(=O)c1cc(OC)cnc1-2`, the growth is 28.8% in [1]; -6.31% (active) in assay [2]; 45% in [3]; -18.8% (active) in assay [4]; -69.9% (active) in assay [5]; -10.2% (active) in [6]. For the same compound, the figures for the growth in assay [7], in assay [8] and in assay [9] were 25.7%, -95.4% (active) and 8.78% (active), respectively.
As for `C=C(C)[C@@H]1CC[C@]2(C(=O)NC(COC(=O)C(Cl)Cl)(COC(=O)C(Cl)Cl)COC(=O)C(Cl)Cl)CC[C@]3(C)[C@H](CC[C@@H]4[C@@]5(C)CC[C@H](OC(C)=O)C(C)(C)[C@@H]5CC[C@]43C)[C@@H]12`, the growth is 72% in assay [1]; 84.2% in assay [2]; 88.8% in assay [3]; 82.7% in assay [4]; 15.8% in assay [5]; 48.1% in assay [6]. Also, the values for the growth in [7], in [8] and in assay [9] were 27.7%, 37.3% and 36.1%, respectively.
On to `COc1cc(C2C(C#N)=C(N)Oc3cc4c(cc32)OCO4)cc2c1OCO2` (stereo unspecified), for which the growth in assay [1] was 8.48% (active); in assay [2], 0.662% (active); in assay [3], 44.8%; in assay [4], 28.2%; in assay [5], 12.4%; in [6], 5.81% (active). Moreover, the values for the growth in assay [7], in [8] and in assay [9] were 25.3%, 31.1% and -42.1% (active), respectively.
Consider `Cc1ccc(C)c2c1SC1=NNC(Oc3ccc(Cl)cc3)=C(C#N)C(=N)N12`, for which the growth in assay [1] is 92.7%; in assay [2], 94.2%; in assay [3] it was 101%; in [4] it was 103%; in assay [5], 99.9%; in assay [6] it was 87.9%. For the same compound, the growth in assay [7] is 108%; in [8], 110%; in [9] it was 105%.
For `O=C(O)CSc1ccc(NCc2oc(CO)cc(=O)c2O)cc1`, the growth is 99.9% in [1]; 94.8% in assay [2]; 110% in assay [3]; 105% in assay [4]; 110% in assay [5]; 89.3% in [6]. For the same compound, the values for the growth in [7], in [8] and in assay [9] were 103%, 96.6% and 106%, respectively.
For `CN(C)c1nc(-c2ccco2)n2nc(-c3ccc(Cl)cc3)cc2n1`, the growth was 77.5% in [1]; 52% in assay [2]; 69.8% in assay [3]; 38% in [4]; 27.7% in [5]; 71.5% in assay [6]. The values for the growth in assay [7], in assay [8] and in assay [9] were 49.6%, 43.4% and 67.6%, respectively.
On to `COc1cc(-c2nc(-c3ccc(-c4nc5ccc(F)cc5[nH]4)cc3)no2)cc(OC)c1OC`, for which the growth was 30.4% in [1]; 29.2% in [2]; 90.7% in [3]; 26.5% in assay [4]; 43.2% in assay [5]; 18.2% in [6]. The values for the growth in assay [7], in assay [8] and in [9] were 42.8%, 46.4% and 60.4%, respectively.
With `COc1ccc2nc3ccccc3c(NCc3ccc(Cl)cc3)c2c1`, the growth in [1] is 28.3%; in assay [2], 48.8%; in assay [3], 24.6%; in assay [4], 42.4%; in assay [5], 12.5%; in assay [6] it was 34.7%. The growth was 23.6% in assay [7], -76.9% (active) in assay [8] and -61.9% (active) in assay [9].
Consider `CCCCn1cnc2c(SCc3ccc([N+](=O)[O-])cc3)nc(N)nc21`, for which the growth in assay [1] is 96.5%; in [2], 85.6%; in assay [3], 112%; in [4] it was 95.2%; in [5], 108%; in [6], 73.9%. Also, the growth in assay [7] is 90.6%; in assay [8] it was 79.5%; in [9], 105%.
`COc1cnc2c(c1)C(=O)c1c-2n(CCCN2CCCC2)c(=O)c2cc(Cl)ccc12`: the growth in assay [1] is 32.5%; in assay [2], 6.56% (active); in [3], 46.6%; in [4], 16.2%; in [5], -12.9% (active); in assay [6] it was 4.02% (active). The growth in assay [7] was 25.3%; in assay [8] it was -73.1% (active); in assay [9], 10.4%.
Regarding `O=C(/C=C/c1ccccc1Br)c1cccc(OCCCCOc2cccc(C(=O)/C=C/c3ccccc3Br)c2)c1`, the growth in assay [1] is 89.3%; in assay [2], 89.9%; in [3] it was 98.8%; in assay [4], 103%; in assay [5] it was 95.5%; in assay [6], 90.7%. Further, the growth is 87.7% in assay [7], 104% in assay [8] and 103% in assay [9].
With `CCn1c(Cc2ccccc2Nc2c(Cl)cccc2Cl)nnc1SCC(=O)Nc1ccccc1C(F)(F)F`, the growth in [1] was 89.7%; in assay [2], 82.3%; in [3], 79.4%; in [4] it was 98.1%; in assay [5] it was 95.8%; in [6] it was 55.5%. Besides, the values for the growth in assay [7], in assay [8] and in assay [9] were 76.8%, 92% and 99.1%, respectively.
Turning to `CCN(CC)CCCC(C)Nc1c(-c2ccccc2)cnc2cc(Cl)ccc12` (stereo unspecified), the growth was 73.2% in assay [1]; 115% in [2]; 97.4% in assay [3]; 101% in assay [4]; 76.4% in [5]; 50.1% in assay [6]. For the same compound, the growth in [7] was 57.1%; in assay [8] it was 52%; in assay [9] it was 85.3%.
Regarding `CC1(C)CN(CCNc2nccc(-c3c(-c4cccc(O)c4)nc4sccn34)n2)S(=O)(=O)N1`, the growth in assay [1] was 70%; in assay [2] it was 87.5%; in [3] it was 54.2%; in [4], 89.1%; in assay [5], 50.6%; in assay [6], 65.1%. The growth in [7] is 117%; in assay [8] it was 50.6%; in assay [9], 32.1%.
For `COc1ccc(CNc2c3ccccc3nc3ccc(OC)cc23)cc1`, the growth was 21.4% in assay [1]; 33.8% in assay [2]; 23.5% in [3]; 34.1% in assay [4]; 6.48% (active) in assay [5]; 26.2% in assay [6]. For the same compound, the values for the growth in [7], in assay [8] and in assay [9] were 14.6%, 15% and -51.4% (active), respectively.
`COc1ccc(C2c3cccn3-c3ccccc3N2C(C)=O)cc1` (stereo unspecified): the growth in [1] is 99.3%; in assay [2], 97.3%; in [3] it was 82.6%; in assay [4], 88.8%; in [5] it was 97.4%; in assay [6], 122%. The growth in assay [7] is 110%; in assay [8], 106%; in [9] it was 100%.
On to `COc1ccc(-n2c(COc3ccc(F)cc3)n[nH]c2=S)cc1`, for which the growth in assay [1] was 112%; in assay [2], 101%; in assay [3], 96.8%; in assay [4] it was 105%; in assay [5], 110%; in [6], 90.3%. Also, the growth in assay [7] was 131%; in assay [8] it was 102%; in assay [9] it was 116%.
Take `COC(=O)C(Br)(C(=O)OC)C(Br)C(Br)C(Br)c1ccccc1` (stereo unspecified): the growth was 94.1% in assay [1]; 91.8% in assay [2]; 102% in assay [3]; 120% in assay [4]; 100% in [5]; -84.5% (active) in assay [6]. Also, the growth in [7] was 97.9%; in assay [8], 86%; in [9] it was 30.1%.
Consider `COc1ccc(C2=NNC(c3ccc(Oc4nc5c(c(=O)n(C)c(=O)n5C)n4C)c(OC)c3)C2)cc1` (stereo unspecified), for which the growth in assay [1] was 103%; in [2], 89.7%; in assay [3] it was 102%; in [4], 101%; in assay [5], 95%; in assay [6], 84.4%. The figures for the growth in [7], in assay [8] and in assay [9] were 90.5%, 98.7% and 127%, respectively.
For `COc1cc(/C=C2\CN(C(=O)OC(C)(C)C)C/C(=C\c3ccc(O)c(OC)c3)C2=O)ccc1O`, the growth in assay [1] is 97.8%; in assay [2], 94.6%; in assay [3], 100%; in [4] it was 98%; in assay [5] it was 91.7%; in [6], 64.5%. For the same compound, the growth in assay [7] was 73.2%; in assay [8], 93.3%; in assay [9], 110%.
In the case of `Clc1ccc(-c2cnc3c(-c4ccnc(N5CCNCC5)c4)cnn3c2)cc1`, the growth in [1] was -12.3% (active); in assay [2], 115%; in [3], 23.2%; in assay [4], -37.8% (active); in assay [5], -39.8% (active); in assay [6] it was -53.8% (active). Further, the values for the growth in [7], in [8] and in assay [9] were 16.7%, -70% (active) and -57.7% (active), respectively.
Consider `Oc1c(C(Nc2ccccc2Br)c2ccccc2)ccc2cccnc12` (stereo unspecified), for which the growth in assay [1] is 22.2%; in [2], 35%; in [3] it was 24.5%; in assay [4] it was 19.6%; in assay [5], 5.78% (active); in [6] it was -1.78% (active). In addition, the growth in assay [7] is 22.6%; in assay [8] it was 6.91% (active); in [9], 32.4%.
As for `COc1cc(CN(c2ccc(C)cc2)C2OC(=O)c3ccccc32)cc(OC)c1OC` (stereo unspecified), the growth in assay [1] is 29%; in assay [2], 20.1%; in assay [3], 60.2%; in assay [4] it was 24.8%; in [5], 18.4%; in assay [6], 31.7%. In addition, the growth in assay [7] was 30.5%; in [8] it was 28.9%; in assay [9] it was -45.5% (active).
Turning to `CS(=O)(=O)c1ccc(C(=O)N/N=C/c2ccccc2Cl)cc1`, the growth in [1] was 94.8%; in assay [2] it was 97.4%; in [3], 99.2%; in [4], 87.3%; in assay [5] it was 101%; in [6], 96.4%. Also, the growth in [7] is 78.4%; in [8], 97.2%; in [9] it was 90.9%.
